JMJD2A Tudor inh: blocks the human JMJD2A Tudor domain; O75164; AlphaScreen JMJD2A-Tudor / H3K4me3 peptide binding; Potency, µM (doses to about 114 µM), without a hit: top-dose activity change, negative = inhibition, usual class: inhibitors; 390,000 tested, 4.4% active; AID 504339; note: % is set by controls: 0 for no effect and ±100 for the full control effect; nearly all actives have a fitted effect of over 50% in size
L3MBTL1 block: blocks human L3MBTL1 | 230,000 tested, 0.66% active | Q9Y468 | AlphaScreen L3MBTL1–H3K9me1 peptide binding | Potency, µM (series often up to 57.1 µM), inactives show at the top dose activity, negative = inhibition, most hits filed as inhibitors; note: % is set by controls: 0 for no effect and ±100 for the full control effect; nearly all actives have a fitted effect of over 60% in size
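Displacement of a biotinylated histone H3(1-15) peptide monomethylated at Lys9 (75 nM) from L3MBTL1 (50 nM) was measured by AlphaScreen after a 30 min room-temperature compound incubation; cefsulodin titration served as intraplate control.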
BAZ2B block: blocks human BAZ2B. AID 504333. Q9UIF8. Potency, µM (doses to about 114 µM), for inactives: top-dose activity change, negative = inhibition, usual class: inhibitors. 360,000 tested, 4.4% active. AlphaScreen BAZ2B-H3K14Ac peptide displacement; note: % is set by controls: 0 for no effect and ±100 for the full control effect; nearly all actives have a fitted effect of over 60% in size
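AlphaScreen displacement of biotin-H3(5-23)K14Ac peptide (50 nM final) from BAZ2B (50 nM final) in PBS pH 7.4, 0.01% Tween-20; complex preformed 30 min RT, then compounds (top 110 uM) 30 min RT, beads 20 min dark.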
G9a inh: G9a (human) methyltransferase inhibition | 350,000 tested, 8.8% active | Potency, µM (titrated, usually from 102 µM), for the others: at the highest dose activity, negative = inhibition, hits mostly inhibitors | G9a H3K9 monomethylation, AlphaScreen, 2 h; note: % is set by controls: 0 for no effect and ±100 for the full control effect; nearly all actives have a fitted effect of over 75% in size
Target sequence (Q96KQ7 913-1193 limits assumed): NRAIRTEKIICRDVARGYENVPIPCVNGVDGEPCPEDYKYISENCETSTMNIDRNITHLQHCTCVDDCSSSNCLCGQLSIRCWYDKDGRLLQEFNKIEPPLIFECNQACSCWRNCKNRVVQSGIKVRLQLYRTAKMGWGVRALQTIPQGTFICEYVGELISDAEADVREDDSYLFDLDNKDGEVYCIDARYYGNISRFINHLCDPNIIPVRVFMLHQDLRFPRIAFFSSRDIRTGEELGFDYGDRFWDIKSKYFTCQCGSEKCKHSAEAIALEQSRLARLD
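Signal arises when biotinylated H3K9 peptide, once monomethylated, bridges streptavidin donor and antibody-captured acceptor beads. Enzyme at 20 nM was preincubated 15 min with test compounds; peptide 500 nM and SAM 20 uM then reacted for 2 h.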
Sfp PPTase inh: blocks B. subtilis Sfp PPTase activity; Biochemical Sfp PPTase activity, qHTS; Potency, µM, without a hit: largest response in the series, negative = inhibition, most hits filed as inhibitors; 310,000 tested, 3.5% active; AID 1490;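 note: the enzyme is Sfp with the accession as filed and its product quenches rhodamine fluorescence; 0% = enzyme reaction without inhibitor and -100% = no enzyme wells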
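With Hepes-Na pH 7.6 buffer containing 10 mM MgCl2, Sfp (15 nM) modified BHQ-2-YbbR (12.5 uM) using rhodamine-CoA (5 uM). Two reads 30 minutes apart at 525/598 nm yielded each well's rate.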
HP1b chromo inh: blocks HP1-beta chromodomain binding to methylated histone tails. P83916. AlphaScreen HP1-beta / biotin-H3K9me3 peptide binding. Potency, µM (highest dose often 114 µM), for inactives: at the highest dose activity change, negative = inhibition, hits mostly inhibitors. 390,000 tested, 0.56% active. AID 540317; note: nearly all actives have a fitted effect of over 70% in size
Target sequence (P83916 whole entry, looked up): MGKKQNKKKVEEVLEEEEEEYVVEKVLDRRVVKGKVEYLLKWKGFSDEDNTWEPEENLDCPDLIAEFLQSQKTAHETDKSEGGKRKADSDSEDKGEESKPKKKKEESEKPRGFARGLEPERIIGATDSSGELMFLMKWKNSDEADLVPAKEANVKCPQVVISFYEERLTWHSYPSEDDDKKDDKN
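Compound inhibition of the preformed complex between 50 nM HP1-beta and 50 nM biotinylated H3K9me3 peptide was read by AlphaScreen. Buffer was PBS pH 7.4 with 0.01% Tween-20. Incubations ran 30 min at room temperature, with 10 ug/mL donor/acceptor beads.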
Active calls of the source: *; ? = inconclusive; / = not tested or not shown; ! = not confirmed by another sample; [ ] = another dose, or the depositor's remark. A selection: hits, their analogues and other compounds. The true share with any hit is near 12%. Calls come from the whole dose curve; as a rule, active = well fitted curve in the direction sought with a large enough effect; inconclusive = small, poorly fitted or top-dose-only effect, or another doubt; inactive = no such curve, though single readings can be large; an effect the other way counts as inactive or inconclusive. Potency is the fitted concentration of half-maximal effect.

SMILES	JMJD2A Tudor inh	L3MBTL1 block	BAZ2B block	G9a inh	Sfp PPTase inh	HP1b chromo inh
Cc1c(N=Nc2c(O)n(C)c(=O)n(C)c2=O)c(=O)n(-c2ccccc2)n1C	-30.5%	-21.8%	35.5µM*	?	-27.8%	25.8%
CN1CN(c2ccccc2)C2(CCN(CCCSc3ccccc3NC(=O)/C=C/c3ccccc3)CC2)C1=O	39.8µM*	/	/	/	/	?
COC(=O)c1ccccc1OP(=O)(c1cccc([N+](=O)[O-])c1)c1cccc([N+](=O)[O-])c1	-21.5%	2.4%	?	/	6.0%	?
Cc1ccc2[nH]c(C)c(CCNCc3cccnc3)c2c1	7.0%	/	?	50.1µM*	-2.3%	22.7%
C/C(Cl)=C/CC1(CN2CCCC2=O)C(=O)NC(=O)NC1=O	10.5%	28.4%	43.4%	?	7.4%	30.5%
C=C(C)[C@@]12OC3(c4ccccc4)O[C@@H]1[C@@H]1[C@@H]4O[C@]4(CO)[C@@H](O)[C@]4(O)C(=O)C(C)=C[C@H]4[C@@]1(O3)[C@H](C)[C@H]2OC(=O)/C=C/C=C/c1ccccc1	/	/	/	/	-0.4%	/
CC(=O)Oc1c2c(c(CC=C(C)C)c3c1C(=O)C1=CC4CC5C(C)(C)OC(C/C=C(\C)C(=O)O)(C4=O)[C@]15O3)OC(C)(CCC=C(C)C)C=C2 (stereo partly specified)	/	/	/	/	25.1µM*	/
COc1ccc(CNC(=O)CSCc2cnn(-c3ccccc3)c2-n2cccc2)cc1OC	-30.2%	/	28.2µM*	-40.4%[59 µM]	/	-12.7%
O=C(O)CF	/	/	/	/	32.5%	/
CCN1CCN(c2cc(N3CCCC3)c(F)cc2[N+](=O)[O-])CC1	-33.6%	-13.8%	-37.7%	44.7µM*	-12.8%	-13.5%
Cc1ccnc(NS(=O)(=O)c2ccc(N=Cc3c(O)n(C)c(=O)n(C)c3=O)cc2)n1	-7.5%[57.1 µM]	-3.3%	?	44.7µM*	-15.4%	21.2%
COc1ccc(C)cc1NC(=O)N(Cc1ccc2c(c1)OCO2)C1CCN(Cc2ccccc2)CC1	?	/	?	?	/	2.6%
O=[N+]([O-])c1cc(Cl)c(O)c(-[n+]2c(-c3ccccc3)cc(-c3ccccc3)cc2-c2ccccc2)c1	?	-6.3%	?	50.1µM*	-5.4%	4.5%
CCN1C[C@]2(C)CC[C@H](O)[C@@]34C5C[C@@H]6[C@@H](OC)C[C@@](O)(C5[C@H]6O)[C@@H](CC23)[C@@H]14 (stereo partly specified)	/	/	/	/	17.7%	/
CCC(CC)NC1CCCCC1OC (stereo unspecified)	50.1µM*	5.5%	?	?	-11.7%	18.6%
COc1ccc2c3c([nH]c2c1)C(C)NCC3 (stereo unspecified)	50.1µM*	-15.7%	?	-25.3%[12.7 µM]	9.2%	-12.8%
C=CCn1c(O)c(/C(CC)=N/NC(=S)Nc2ccccc2)c(=O)[nH]c1=O	-10.3%	-0.2%	-9.5%	/	22.4µM*	17.6%
C[C@@H]1CCc2cc(F)cc3c(=O)c(C(=O)O)cn1c23	/	/	/	16.7%[21.5 µM]	3.3%	/
CCCN[C@@H]1CCc2c(OC)cccc2[C@@H]1C	/	/	/	-1.3%[59 µM]	-5.5%	/
Cc1cc2c(cc1C)-n1c(-c3ccccc3)c3c(=O)n(C)c(=O)n(C)c3c1C(c1ccco1)N2 (stereo unspecified)	-29.5%	/	?	-33.5%[59 µM]	/	12.1%
O=[N+]([O-])c1ccc(S(=O)(=O)N2CCn3cccc3C2c2ccccc2F)cc1 (stereo unspecified)	?	/	31.6µM*	?	/	12.6%
NC(=O)C1=CN(C2OC(COP(=O)(O)OP(=O)(O)OC[C@H]3O[C@@H](n4cnc5c(N)ncnc54)[C@H](OP(=O)(O)O)[C@H]3O)C(O)C2O)C=CC1 (stereo partly specified)	/	/	/	7.8%	/	/
Cc1ccc(CN(C)CCc2ccccn2)cc1	3.16µM*	/	?	12.6µM*	-9.9%	?
C=C1[C@@H]2C[C@@]3([C@H]1O)[C@H]1C[C@@H]4[C@@]5(C)CC[C@H](O)[C@]4([C@H]1N(CC)C5)[C@H]3C[C@H]2O	/	/	/	21.1%[21.5 µM]	17.1%	/
CC(C)C[C@H](NC(=O)[C@H](Cc1ccccc1)NC(=O)CNC(=O)[C@@H](COC(C)(C)C)NC(=O)[C@@H](N)Cc1ccc(O)cc1)C(=O)N[C@H](C(=O)O)[C@@H](C)OC(C)(C)C	/	/	/	/	14.6%	/
COc1ccc(N=Nc2c(O)[nH]c(=S)[nH]c2=O)cc1	-22.4%	-2.0%	-35.8%	?	-26.9%	-8.0%
CC=C1C2C=C(C)CC1(N)c1ccc(=O)[nH]c1C2 (stereo unspecified)	/	/	/	46.8%[59 µM]	17.2%	/
CCOc1cc2c(cc1OCC)-n1cccc1C(c1ccccc1O)NC2 (stereo unspecified)	50.1µM*	/	50.1µM*	50.1µM*	?	?

Bioassay records: PubChem BioAssay, National Center for Advancing Translational Sciences (NCATS)
